Assay outcomes as filed in PubChem.
KB-V1 MDR tox – kills drug-selected multidrug resistant KB-V1 cells; KB-V1 MDR cells viability, CellTiter-Glo, 72 h; Potency, µM (doses to about 46.1 µM), usual class: cytotoxic; actives 3.4% (n = 400,000); AID 1347076; also: nearly all actives have a fitted effect of over 60% in size
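Luminescent ATP read-out (CellTiter-Glo, 10 min) measures survival of drug-selected KB-V1 MDR cells after 72 h, 37 degrees C compound exposure. Medium: phenol-red-free DMEM, 10% FBS. Values from fitted concentration-response curves.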
HT1080-NT tox – kills 2HG-producing HT-1080-NT fibrosarcoma cells. actives 1.6% (n = 360,000). AID 686970. HT-1080-NT fibrosarcoma viability, CellTiter-Glo ATP luminescence, 48 h. Potency, µM (doses to about 46.1 µM), without a hit: top-dose activity, negative = less viability, usual class: cytotoxic;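 also: NT is the 2HG producing partner of a matched IDH1 knockdown line; 0% = DMSO-treated cells and -100% = media-only wells without cells; nearly all actives have a fitted effect of over 55% in size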
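Luminescent CellTiter-Glo readout after 48 hours of compound exposure at 37 degrees C defined viability of HT-1080-NT cells. Activity was normalized to DMSO wells and cell-free media wells; concentration-response curves were fitted and assigned curve classes.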
KB-3-1 tox – KB-3-1 parental cell cytotoxicity; Potency, µM (titrated, usually from 46.1 µM), usual class: cytotoxic; KB-3-1 viability, CellTiter-Glo ATP luminescence, 72 h; AID 1347075; actives 1.4% (n = 400,000); also: nearly all actives have a fitted effect of over 60% in size
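Screening of KB-3-1 cells (DMEM, 10% FBS, phenol-red free) ran from lowest to highest compound concentration; after 72 h at 37 °C viability was read luminescently and curves fitted.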
DT40 TDP1 no CPT – qHTS for Inhibitors of human tyrosyl-DNA phosphodiesterase 1 (TDP1): qHTS in cells in absence of CPT. DT40 Tdp1-/- hTDP1 cells, no CPT, ATP luminescence, 48 h. actives 15% (n = 420,000). AID 686978, 2013. Potency, µM (top dose mostly 46.2 µM), without a hit: top-dose activity change, negative = growth inhibition, hits mostly inhibitors; also: nearly all actives have a fitted effect of over 55% in size
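Luminescent ATP content (CellTiter-Glo) served as the growth readout. Knockout chicken DT40 cells expressing human TDP1 were exposed to compounds without camptothecin for a minimum 48 hr at 37 °C.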
HT1080 IDH1KD tx – HT-1080 IDH1 knockdown cell toxicity (counter line); HT-1080 IDH1 knockdown viability, ATP luminescence, 48 h; Potency, µM (series often up to 46.1 µM), without a hit: at the highest dose activity, negative = toxicity, actives largely listed as cytotoxic; actives 2% (n = 360,000); AID 686971;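 also: 0% = DMSO wells and -100% = cell-free medium wells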
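In this qHTS, HT-1080 cells depleted of IDH1 are exposed for 48 h at 37 °C to compound titrations. Toxicity is scored from CellTiter-Glo luminescence, with DMSO as full viability and medium alone as none.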
TDP1 cell CPT – growth inhibition of DT40 Tdp1-/-;hTDP1 cells with camptothecin (screen for TDP1 inhibitors). actives 12% (n = 420,000). chicken DT40 Tdp1-/-;hTDP1 cells + 20 nM CPT, ATP luminescence, 48 h. Potency, µM (titrated, usually from 46.2 µM), inactives show top-dose activity change, negative = growth inhibition, usual class: inhibitors; also: nearly all actives have a fitted effect of over 55% in size
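Chicken DT40 Tdp1-/- cells complemented with human TDP1, 400 cells/well, exposed to compounds plus 20 nM camptothecin for at least 48 h at 37 C; viability read as ATP content by CellTiter-Glo luminescence.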
Numbers without * were called inactive; i = inactive; ? = inconclusive; nt = no result shown; ! = not confirmed by another sample. An excerpt weighted towards active compounds, which were near 19% of everything screened. Calls follow the shape of the dose curve; as a rule, active = well fitted curve in the direction sought with a large enough effect; inconclusive = small, poorly fitted or top-dose-only effect, or another doubt; inactive = no such curve, though single readings can be large; an effect the other way counts as inactive or inconclusive. Unless noted, % is scaled to controls: 0 for no effect and ±100 for the full control effect; potency is read from the fitted curve at half-maximal effect.

SMILES	KB-V1 MDR tox	HT1080-NT tox	KB-3-1 tox	DT40 TDP1 no CPT	HT1080 IDH1KD tx	TDP1 cell CPT
CC(C)(C)NC(=O)NC(=O)COc1ccc(Br)cc1Br	i	?	i	-30%	-26%	-26%
O=C(Nc1ccnc(=O)[nH]1)c1sc2ccccc2c1Cl	i	17%	i	-16%	9%	15µM*
COc1ccccc1NC(C)C(=O)Nc1ccc(C(C)=O)cc1 (stereo not drawn)	?	5%	i	21µM*	-4%	?
CCN1C(=O)[C@H]2[C@@H](c3ccc(C)cc3)N3C(=O)N(c4cccc(Br)c4)C(=O)[C@@]3(CC(C)C)[C@H]2C1=O	i	-12%	?	?	-3%	?
CCc1ccc(C(O)c2ncc(-c3cccc(C)c3)[nH]2)cc1 (stereo not drawn)	i	?	i	?	-29%	?
COc1ccc(S(=O)(=O)N2CCN(c3ccc(C)cc3C)CC2)cc1OC	i	2%	i	?	-4%	21µM*
CCCCNS(=O)(=O)c1ccc2nc(-c3cccnc3)cc(C(=O)NCCC)c2c1	i	nt	i	-21%	nt	?
Cc1ccc(-c2csc3nc(CN(C)Cc4ccccc4)[nH]c(=O)c23)cc1	?	-17%	i	26µM*	-2%	?
Clc1ccc(C[n+]2cc(-c3ccccc3)n3c2CCCCC3)c(Cl)c1	?	15µM*	2.1µM*	0.26µM*	16µM*	0.46µM*
O=C(Nc1ccc(F)cc1F)c1cc(S(=O)(=O)N2CCCCC2)c[nH]1	?	nt	18µM*	nt	nt	nt
Cc1ccc(S(=O)(=O)NCCc2nnc3ccc(SCc4ccccc4F)nn23)cc1	i	nt	i	21µM*	nt	18µM*
COc1ccc(CNC(=O)C2CCCN(S(=O)(=O)c3ccc4c(c3)CCCN4C(C)=O)C2)cc1 (stereo not drawn)	i	-8%	21µM*!	10µM*	-2%	15µM*
O=C1Nc2ccc(Br)cc2C1=Nc1cccnc1	i	?	i	8.2µM*	?	12µM*
CC(=O)Nc1ccc2nc(-c3cccn3C)[nH]c2c1	i	18%	i	-3%	11%	-20%
O=S(=O)(c1ccc2ccccc2c1)N1CCc2ccccc21	i	-15%	i	?	-10%	?
COc1ccccc1-c1nccc(NCc2cccc(C)c2)n1	nt	nt	nt	10µM*	nt	16µM*
COc1ccc(NC(=S)NN(C)C(=S)Nc2ccc(OC)cc2)cc1	?	1.5µM*	?	?	1.3µM*	?
Cc1ccc(CSc2nc3ccc(NC(=O)C(C)C)cc3s2)cc1	i	nt	i	?	nt	-17%
CCOC(=O)c1ccc(-n2c(-c3ccc(C)cc3)c(C)n3c4c(=O)n(C)c(=O)n(C)c4nc23)cc1	i	nt	i	nt	nt	nt
O=C1N/C(=N/c2ccccn2)SC1Cc1ccccc1 (stereo not drawn)	?	?	i	?	10µM*	?
O=C(Nc1c2c(nn1-c1ccccc1)CS(=O)(=O)C2)c1ccc(Br)o1	i	-2%	i	-16%	0%	-8%
CCOc1ccc2nc(N3C(=O)CNC3=S)sc2c1	?	-17%	i	6.5µM*	-1%	16µM*
Cn1c2ccccc2c(=O)c2c(=O)n(C3CCCCC3)c(-c3cccs3)nc21	12µM*	2%	?	?	-12%	?
Cc1ccc(NC(=O)Cn2c(SCc3cccc(F)c3)nc3ccncc32)c(C)c1	i	nt	i	?	nt	?
